The source of these data is the supplement of paper PMC11417369.

± gives the standard deviation of the averaged measurements. Whole data set: some 25,000 sequences, median “ln(normalized median fluorescence intensity)” near 10, cut for the highest 2% near 12. The entries come from a sample that favours the highest values as a whole.

The test system of the experiment is PfAP2-G AP2 domain (GST-tagged). Put plainly: gcPBM binding intensity (ln(normalized median fluorescence intensity)); higher = stronger DNA binding. In outline:
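Each value is the highest Masliner-normalised natural-log median intensity across replicate spots of either orientation of a probe. The probes were primer-extended double-stranded 36-bp intergenic genomic sequences on an Agilent 4 × 180k array, alongside negative controls, exposed for 1 h to GST-tagged P. falciparum DNA-binding domains expressed in E. coli. Bound protein was picked up with Alexa488 anti-GST antibody and scanned at 488 nm.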
Regarding “ATAAAAATAATATCATGTACATATGTGTATTGTATT [XGTACX_site1768]”, the “gcPBM binding intensity (ln)” value stood at 11 ± 0.49. As for “AATAAACATAGATGTACACACATATACAGATATATA [CACACA_site5570]”, the “gcPBM binding intensity (ln)” value is 11.5 ± 1. For “TTTATTGAACGTACACATATATATATGTATATATTT [TGCATGCA_negctrl_site141]”, the “gcPBM binding intensity (ln)” value is 11.3 ± 0.88. In the case of “AAAAAATTCTGGTACTGTACACATTTTTTTAAATTT [XGTACX_site6904]”, the “gcPBM binding intensity (ln)” value was found to be 11.7 ± 1. As to “AAAATTAATGTTGGTTGTACAAAAATTAAATATGGT [XGTACX_site66]”, the “gcPBM binding intensity (ln)” value came out at 11.3 ± 0.75. Then “ATAAAAAAATAAATAACACACAAAATTACACGAAAA [CACACA_site3620]”, with 10.01 ± 0.049; and “AACGATATCTGTACTACACACATTATGTCATCCTAT [CACACA_site5374]”, with 11.8 ± 1.1; and “ATAGTATTTTTTATTACACACAAATAAAAAGAAAAA [CACACA_site2087]”, with 10.2 ± 0.26. As for “TATATATATACATATTGTACATATTACATGCTATTA [XGTACX_site1184]”, the “gcPBM binding intensity (ln)” value worked out at 10.9 ± 0.64. Turning to “TTATAAATAAAAAATACACACATATATTTATTTATA [CACACA_site6242]”, the “gcPBM binding intensity (ln)” value was found to be 9.77 ± 0.028.

For the sequence “ATAAAAGATATTTTTACACACTTTTGATGAGATCGT [CACACA_site3053]”, the “gcPBM binding intensity (ln)” value came to 10.08 ± 0.057. As for “ATTCATAAAAAGAGGTGTACATTAATATAATATATA [XGTACX_site8283]”, the “gcPBM binding intensity (ln)” value is 11.5 ± 0.95. On to “AATATTTATTTTACATGTACTTATTTTTCTTTTAAC [XGTACX_site3631]”, for which the “gcPBM binding intensity (ln)” value amounted to 11.4 ± 0.88. For “ATATATATATATATATGTACTTATTTATTTTATATA [XGTACX_site8810]”, the “gcPBM binding intensity (ln)” value is 11.5 ± 1.1. As to “TATATTATAGGTTGTGTACACATATTATATAGTACT [CACACA_site4583]”, the “gcPBM binding intensity (ln)” value was found to be 11.6 ± 0.88.

On to “TGTACAACAATTTTTGCACACACCAAAACATAAAAT [CACACA_site1598]”, for which the “gcPBM binding intensity (ln)” value came out at 11.1 ± 0.2.

In the case of “CATATTGGTATGCTCATGCACTTTTATTTTGTTATT [GTGCAC_site9553]”, the “gcPBM binding intensity (ln)” value is 10.2 ± 0.13. In the case of “TAAATTAAGAATTTTACACACATTAAATAAAAAAAA [CACACA_site3638]”, the “gcPBM binding intensity (ln)” value came to 9.805 ± 0.078. Regarding “TTATCACATTATTGCACACACATAAAGAAAAAAATA [CACACA_site2841]”, the “gcPBM binding intensity (ln)” value came out at 10.4 ± 0.5. As to “AAAAAAAAAAAAAAAACACACAATAAAGTAAAATTT [CACACA_site135]”, the “gcPBM binding intensity (ln)” value was 10.15 ± 0.049. “GCCCCCTAAAAAATTACACACGAAAAAAATGAATTT [CACACA_site9128]”: the “gcPBM binding intensity (ln)” value was determined as 11.7 ± 1.2.

Turning to “ACTTTGCGTTAAAAGAGTACATAATATTTTTTTTTT [XGTACX_site7533]”, the “gcPBM binding intensity (ln)” value came out at 11.2 ± 0.73. As to “ATATTAATATACATATGTACATATATATATATATAT [XGTACX_site7425]”, the “gcPBM binding intensity (ln)” value was determined as 11.2 ± 0.62. Then “TATTACCCATATTATACACACATATATTATATATAT [CACACA_site1567]”, with 10.3 ± 0.2; and “TATTTATACTAATATGCATGTAATCGAAATACAGCT [TGCATGCA_site457]”, with 9.685 ± 0.078.

In the case of “GCAAATGTGAAAACGTGTACACATTTTATTTAATTT [XGTACX_site8000]”, the “gcPBM binding intensity (ln)” value stood at 11.7 ± 1.

For “TTACAAATAATTTGTTGTACGCTTTTTTTCTTTTTT [XGTACX_site7199]”, the “gcPBM binding intensity (ln)” value was 11.7 ± 1.1. With “ATATGAAATATATGTAGTACACATAATTAAAAGTAG [XGTACX_site6490]”, the “gcPBM binding intensity (ln)” value came to 11.7 ± 0.86. Turning to “AAATGCGCCATGTGTACACATATATATATATATATA [CACACA_site4649]”, the “gcPBM binding intensity (ln)” value is 11.5 ± 0.88. As for “TATATATATATTATATGTACACATTTGTGAATTATT [XGTACX_site5848]”, the “gcPBM binding intensity (ln)” value stood at 11.5 ± 0.85. Under “TCTTTTTGTTCGTGTACACACATGAAATTTATAAAA [CACACA_site1619]” stands 11.8 ± 1.1. As for “TAGTTCCTCAAAAATTTCCTTTGTCATTTTATTCAC [GTGCAC_negctrl_site20]”, the “gcPBM binding intensity (ln)” value is 10.17 ± 0.085. Regarding “AGGACTAATATTTGAACACACATATAACATATACAT [CACACA_site7803]”, the “gcPBM binding intensity (ln)” value amounted to 9.95 ± 0.085. Turning to “GATAATAATAAGTGTACACATATATTTAGAAGAGTA [CACACA_site4245]”, the “gcPBM binding intensity (ln)” value was found to be 11.5 ± 0.85. As to “TAATGTAATACATATTGTACACATACATATATATTT [XGTACX_site7531]”, the “gcPBM binding intensity (ln)” value was found to be 11.2 ± 0.71. Under “AACGTGTATTTATATTGTACACATTCATACATCAAA [XGTACX_site3644]” stands 11.4 ± 0.95; under “AAAAAAAAAAAAAACACACAGAAATATATATATATT [CACACA_site832]”, 9.82 ± 0.33. Take “TATGAGAACAAACATTGTACAATAAAAAGTAGATAT [XGTACX_site920]”: the “gcPBM binding intensity (ln)” value was 11.2 ± 0.35. As for “AAAAAAAAAATTTACTGTACACATTTGGGATACTCA [XGTACX_site5191]”, the “gcPBM binding intensity (ln)” value came out at 11.7 ± 0.76. For the sequence “GGAAGATGAAAAATAAAGCATGTGCTGTACAAACGA [CACACA_negctrl_site1625]”, the “gcPBM binding intensity (ln)” value was 10.8 ± 0.37.

On to “ATTAAATATATTTTGCGTACACAAAAAAATACGTTC [XGTACX_site3862]”, for which the “gcPBM binding intensity (ln)” value was determined as 11.6 ± 0.97. Then “AAAAAAAATTTTATCTGTACACATTTTTTTCTTTTT [XGTACX_site4229]”, with 11.6 ± 0.74; and “ATAATCTGACAAATGTGTACACATATATATATATAT [XGTACX_site2379]”, with 11.6 ± 0.97; and “TCATATATATATATATGTACATATTTATGTATGTAT [XGTACX_site6291]”, with 11.1 ± 0.66.

Take “CATAAAATTGTATTTTGTACACATTTTGTATACATT [XGTACX_site5705]”: the “gcPBM binding intensity (ln)” value stood at 11.4 ± 0.82.
